Structures can show the parent of a compound that is named as a salt. ± gives the standard deviation of the averaged measurements.
Legend:
[1] = system: Saccharomyces cerevisiae BY4741 SeMeCo community; assay: z-score of prototroph abundance vs DMSO median; higher = larger share of this subpopulation than in DMSO controls; details: 10 µM; 24 h; SM minimal medium; subpopulation (auxotrophy): Prototroph
In short: (§1)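 A Saccharomyces cerevisiae BY4741 community carried four plasmids, each restoring one auxotrophy and encoding a distinct fluorescent protein. It was pre-grown overnight to OD600 1.0, diluted to 0.3, and 70 µl was added to 384-well plates acoustically predosed with library drugs (10 µM final), then grown 24 h in minimal SM medium. Cells were paraformaldehyde-fixed and imaged by automated confocal microscopy, with single-auxotroph fluorescent strains setting thresholds and autofluorescence correction. Each subpopulation's abundance was scored as a z-score against the vehicle-well median.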

[2] = system: Saccharomyces cerevisiae BY4741 SeMeCo community; assay: z-score of subpopulation abundance vs DMSO median, subpopulation auxotrophic for L; higher = larger share of this subpopulation than in DMSO controls; details: 10 µM; 24 h; SM minimal medium; subpopulation (auxotrophy): L
In short: as §1

[3] = system: Saccharomyces cerevisiae BY4741 SeMeCo community; assay: z-score of subpopulation abundance vs DMSO median, subpopulation auxotrophic for U; higher = larger share of this subpopulation than in DMSO controls; details: 10 µM; 24 h; SM minimal medium; subpopulation (auxotrophy): U
In short: as §1

[4] = system: Saccharomyces cerevisiae BY4741 SeMeCo community; assay: z-score of subpopulation abundance vs DMSO median, subpopulation auxotrophic for LU; higher = larger share of this subpopulation than in DMSO controls; details: 10 µM; 24 h; SM minimal medium; subpopulation (auxotrophy): LU
In short: as §1

[5] = system: Saccharomyces cerevisiae BY4741 SeMeCo community; assay: z-score of subpopulation abundance vs DMSO median, subpopulation auxotrophic for HM; higher = larger share of this subpopulation than in DMSO controls; details: 10 µM; 24 h; SM minimal medium; subpopulation (auxotrophy): HM
In short: as §1

[6] = system: Saccharomyces cerevisiae BY4741 SeMeCo community; assay: z-score of subpopulation abundance vs DMSO median, subpopulation auxotrophic for UM; higher = larger share of this subpopulation than in DMSO controls; details: 10 µM; 24 h; SM minimal medium; subpopulation (auxotrophy): UM
In short: as §1

[7] = system: Saccharomyces cerevisiae BY4741 SeMeCo community; assay: z-score of subpopulation abundance vs DMSO median, subpopulation auxotrophic for HLU; higher = larger share of this subpopulation than in DMSO controls; details: 10 µM; 24 h; SM minimal medium; subpopulation (auxotrophy): HLU
In short: as §1

[8] = system: Saccharomyces cerevisiae BY4741 SeMeCo community; assay: z-score of subpopulation abundance vs DMSO median, subpopulation auxotrophic for HLM; higher = larger share of this subpopulation than in DMSO controls; details: 10 µM; 24 h; SM minimal medium; subpopulation (auxotrophy): HLM
In short: as §1

[9] = system: Saccharomyces cerevisiae BY4741 SeMeCo community; assay: z-score of subpopulation abundance vs DMSO median, subpopulation auxotrophic for HUM; higher = larger share of this subpopulation than in DMSO controls; details: 10 µM; 24 h; SM minimal medium; subpopulation (auxotrophy): HUM
In short: as §1

[10] = system: Saccharomyces cerevisiae BY4741 SeMeCo community; assay: z-score of subpopulation abundance vs DMSO median, subpopulation auxotrophic for LUM; higher = larger share of this subpopulation than in DMSO controls; details: 10 µM; 24 h; SM minimal medium; subpopulation (auxotrophy): LUM
In short: as §1

[11] = system: Saccharomyces cerevisiae BY4741 SeMeCo community; assay: z-score of subpopulation abundance vs DMSO median, subpopulation auxotrophic for HLUM; higher = larger share of this subpopulation than in DMSO controls; details: 10 µM; 24 h; SM minimal medium; subpopulation (auxotrophy): HLUM
In short: as §1

[12] = system: Saccharomyces cerevisiae BY4741 SeMeCo community; assay: z-score of subpopulation abundance vs DMSO median, subpopulation auxotrophic for H; higher = larger share of this subpopulation than in DMSO controls; details: 10 µM; 24 h; SM minimal medium; subpopulation (auxotrophy): H
In short: as §1

[13] = system: Saccharomyces cerevisiae BY4741 SeMeCo community; assay: z-score of subpopulation abundance vs DMSO median, subpopulation auxotrophic for LM; higher = larger share of this subpopulation than in DMSO controls; details: 10 µM; 24 h; SM minimal medium; subpopulation (auxotrophy): LM
In short: as §1

[14] = system: Saccharomyces cerevisiae BY4741 SeMeCo community; assay: z-score of subpopulation abundance vs DMSO median, subpopulation auxotrophic for HU; higher = larger share of this subpopulation than in DMSO controls; details: 10 µM; 24 h; SM minimal medium; subpopulation (auxotrophy): HU
In short: as §1

[15] = system: Saccharomyces cerevisiae BY4741 SeMeCo community; assay: z-score of subpopulation abundance vs DMSO median, subpopulation auxotrophic for HL; higher = larger share of this subpopulation than in DMSO controls; details: 10 µM; 24 h; SM minimal medium; subpopulation (auxotrophy): HL
In short: as §1

[16] = system: Saccharomyces cerevisiae BY4741 SeMeCo community; assay: mean cell size (pixel area) (pixels); higher = larger cells; details: 10 µM; 24 h; SM minimal medium
In short: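 A fluorescent Saccharomyces cerevisiae BY4741 community carrying four plasmids was used, with each plasmid complementing one auxotrophy and bearing a fluorescent marker. An overnight preculture at OD600 = 1.0 was diluted to OD600 = 0.3, and 70 µl went into 384-well plates acoustically predosed with drug (final 10 µM) in SM medium for 24 h. After paraformaldehyde fixation, cells were imaged by automated confocal microscopy and analysed in Harmony, giving the mean cell pixel area per well. Each value is the average of 3 replicates. Same SeMeCo high-content imaging drug screen: Selleck FDA-approved drugs at 10 µM, 24 h in SM medium, 384-well plates, 3 replicates.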

Row | Compound | z-score of prototroph abundance [1] | z-score of subpopulation abundance [2] | z-score of subpopulation abundance [3] | z-score of subpopulation abundance [4] | z-score of subpopulation abundance [5] | z-score of subpopulation abundance [6] | z-score of subpopulation abundance [7] | z-score of subpopulation abundance [8] | z-score of subpopulation abundance [9] | z-score of subpopulation abundance [10] | z-score of subpopulation abundance [11] | z-score of subpopulation abundance [12] | z-score of subpopulation abundance [13] | z-score of subpopulation abundance [14] | z-score of subpopulation abundance [15] | mean cell size [16]
1 | NC(=NCCCCCCN=C(N)N=C(N)Nc1ccc(Cl)cc1)N=C(N)Nc1ccc(Cl)cc1 [Chlorhexidine?2HCl] | 1.92 | 0.63 | -2.8 | -1.64 | -2.23 | -3.13 | 3.88 | 0.93 | -0.7 | 2.03 | 4.27 |  |  |  |  | 
2 | CN(C)CCCC1(c2ccc(F)cc2)OCc2cc(C#N)ccc21 (centres undefined) [Citalopram HBr] |  | -0.17 | 1.58 | 0.92 | -0.81 | 0.83 | 0.43 | 0.45 | 0.08 |  | 1.38 | 0.36 | -0.05 | 0.64 | -0.06 | 
3 | CC(=O)NO [Acetohydroxamic acid] | -0.09 | 1.33 | -0.68 | -0.13 | 0.32 | -0.03 | 0.42 |  | 0.08 |  | 0.86 | 0.14 | 0.84 | -0.11 | 0.57 | 12.5 ± 0.15
4 | CC[C@@H]1C(=O)OC[C@@H]1Cc1cncn1C [Pilocarpine HCl] | 0.73 | 0.16 | -0.55 | -0.22 | 0.01 | -0.51 | -0.93 |  | -1.4 | -0.76 | -0.1 | 0.8 | 0.75 | -0.93 | -0.15 | 12.7 ± 0.26
5 | CC(=O)OC(C)C[N+](C)(C)C (centres undefined) [Methacholine chloride] | -0.97 | 0.65 | 0.32 |  | 0.64 | 0.68 | 0.55 | 0.76 | 0.26 | 0.92 | 0.95 | 0.16 | 0.88 | 0.67 |  | 12.5 ± 0.13
6 | COc1cc(N)c(Cl)cc1C(=O)NC1CCN(CCCOc2ccc(F)cc2)CC1OC (centres undefined) [Cisapride] | 1.03 | 0.11 | -0.14 | -0.54 | -1.22 |  | 0.37 | -0.82 |  | -0.18 | -0.17 |  | -0.7 | -0.01 | -0.95 | 12 ± 0.14
7 | C[C@@H](O)[C@H]1C(=O)N2C(C(=O)O)=C(S[C@@H]3CN[C@H](C(=O)N(C)C)C3)[C@H](C)[C@H]12 [Meropenem] | 0.37 | 0.05 | -0.22 | -0.26 | 0.18 | -0.33 | 0.14 | -0.34 |  | -0.39 | -0.68 | -0.03 |  | -0.01 | -0.23 | 12.4 ± 0.19
8 | CN1CCN(CC(=O)N2c3ccccc3C(=O)Nc3cccnc32)CC1 [Pirenzepine dihydrochloride] | 0.72 | -0.62 | -0.46 | -0.44 | -0.85 | -0.76 | -0.21 | -0.87 |  | -1.37 | -0.89 | 0.01 | -0.32 | -0.67 |  | 11.97 ± 0.054
9 | CC(C)c1c(C(=O)Nc2ccccc2)c(-c2ccccc2)c(-c2ccc(F)cc2)n1CC[C@@H](O)C[C@@H](O)CC(=O)O [Atorvastatin Calcium] | -7.41 | 0.91 | 0.01 | 2.65 | 9.85 | 4.62 | 8.01 | 9.32 | 7.67 | 4.29 | 4.28 | 7.9 | 2.22 |  | 6.43 | 
10 | Nc1c(Br)cc(Br)cc1CN[C@H]1CC[C@H](O)CC1 [Ambroxol HCl] | 1.21 | -1.26 | -0.79 | -0.9 | -1.17 | -0.8 | -0.39 |  | -0.94 | -1.08 | -0.43 | -0.09 | -0.43 | -1.1 | -0.86 | 12.1 ± 0.17
11 | CCCN1C[C@H](C)[C@@H](O)[C@](C)(O)[C@@H](CC)OC(=O)[C@H](C)[C@@H](O[C@H]2C[C@@](C)(OC)[C@@H](O)[C@H](C)O2)[C@H](C)[C@@H](O[C@@H]2O[C@H](C)C[C@H](N(C)C)[C@H]2O)[C@](C)(O)C[C@H]1C [Gamithromycin] | -0.29 | 0.42 | -0.04 | -0.16 | 0.24 |  | 0.75 |  | 0.28 | -0.04 | -0.18 | 2.25 | 0.13 | -0.26 | 0.97 | 12.3 ± 0.13
12 | Cc1onc(-c2ccccc2Cl)c1C(=O)N[C@@H]1C(=O)N2[C@@H]1SC(C)(C)[C@@H]2C(=O)O [Cloxacillin Sodium] |  | 0.15 | 0.9 |  |  | 1.46 | 0.44 | 0.97 | 2.07 | 1.65 | 1.38 | -0.29 | 0.63 |  | -0.33 | 12.44 ± 0.058
13 | CC(C)[C@H](N)C(=O)OCC(CO)OCn1cnc2c(=O)[nH]c(N)nc21 (some centres undefined) [Valganciclovir HCl] |  | 0.28 | -0.54 | -0.94 | -0.64 | -0.83 | -0.52 |  | -0.56 | 0.07 | -0.35 | 0.09 | -0.45 | -0.15 | -0.43 | 
14 | CC1(C)S[C@@H]2[C@H](NC(=O)Cc3ccccc3)C(=O)N2[C@H]1C(=O)O [Benzylpenicillin potassium] |  | 0.24 |  |  | -0.39 | -0.02 | 0.89 | 0.2 | 0.17 | 0.72 | 0.88 | -0.83 | 0.02 |  | -0.23 | 12.1 ± 0.18
15 | CC1(C)[C@H](C(=O)O)N2C(=O)C[C@H]2S1(=O)=O [Sulbactam sodium] | -0.92 | -0.23 |  | 0.63 | 0.23 |  | 0.64 |  | 1.25 | 0.21 | 0.51 | -0.33 | -0.08 | 1.1 | 0.14 | 
16 | CN1CCC(=C2c3ccccc3CCc3sccc32)CC1 [Pizotifen Malate] | 0.02 | 0.36 | -0.76 | 0.03 | -0.03 | -0.43 | 0.5 |  | -0.14 |  | 0.16 | -0.02 | -0.03 | -0.33 | 0.05 | 12.5 ± 0.16
